Test results as given in ChEMBL document CHEMBL1961873, “Compounds: GSK PKIS; Assays: Nanosyn kinase panel” (2012).

Tests used:
[1] = target: T1, Inhibitor of nuclear factor kappa-B kinase subunit epsilon (Homo sapiens) (UniProt Q14164); details: at 1 µM;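 note: reported values are averaged percent inhibition figures against human IKKε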
T1 sequence (whole entry): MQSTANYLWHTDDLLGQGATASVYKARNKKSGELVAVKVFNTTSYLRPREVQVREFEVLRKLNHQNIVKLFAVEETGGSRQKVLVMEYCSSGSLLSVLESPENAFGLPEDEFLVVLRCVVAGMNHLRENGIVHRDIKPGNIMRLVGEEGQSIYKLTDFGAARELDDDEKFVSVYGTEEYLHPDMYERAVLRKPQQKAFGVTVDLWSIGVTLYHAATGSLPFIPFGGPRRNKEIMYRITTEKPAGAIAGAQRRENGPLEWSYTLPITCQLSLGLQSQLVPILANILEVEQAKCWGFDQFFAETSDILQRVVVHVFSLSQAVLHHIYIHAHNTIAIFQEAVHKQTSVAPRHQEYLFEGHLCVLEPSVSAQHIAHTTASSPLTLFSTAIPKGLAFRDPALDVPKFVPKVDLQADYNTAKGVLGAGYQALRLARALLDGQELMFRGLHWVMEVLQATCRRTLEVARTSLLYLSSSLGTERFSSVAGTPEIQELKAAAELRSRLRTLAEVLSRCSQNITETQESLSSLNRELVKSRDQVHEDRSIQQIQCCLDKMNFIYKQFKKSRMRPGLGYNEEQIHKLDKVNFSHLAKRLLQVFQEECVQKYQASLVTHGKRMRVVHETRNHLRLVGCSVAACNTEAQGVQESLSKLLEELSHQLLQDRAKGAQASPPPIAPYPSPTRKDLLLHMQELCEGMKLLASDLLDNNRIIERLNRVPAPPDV

[2] = target: T2, Serine/threonine-protein kinase Nek1 (Homo sapiens) (UniProt Q96PY6); details: at 0.1 µM
T2 sequence (whole entry): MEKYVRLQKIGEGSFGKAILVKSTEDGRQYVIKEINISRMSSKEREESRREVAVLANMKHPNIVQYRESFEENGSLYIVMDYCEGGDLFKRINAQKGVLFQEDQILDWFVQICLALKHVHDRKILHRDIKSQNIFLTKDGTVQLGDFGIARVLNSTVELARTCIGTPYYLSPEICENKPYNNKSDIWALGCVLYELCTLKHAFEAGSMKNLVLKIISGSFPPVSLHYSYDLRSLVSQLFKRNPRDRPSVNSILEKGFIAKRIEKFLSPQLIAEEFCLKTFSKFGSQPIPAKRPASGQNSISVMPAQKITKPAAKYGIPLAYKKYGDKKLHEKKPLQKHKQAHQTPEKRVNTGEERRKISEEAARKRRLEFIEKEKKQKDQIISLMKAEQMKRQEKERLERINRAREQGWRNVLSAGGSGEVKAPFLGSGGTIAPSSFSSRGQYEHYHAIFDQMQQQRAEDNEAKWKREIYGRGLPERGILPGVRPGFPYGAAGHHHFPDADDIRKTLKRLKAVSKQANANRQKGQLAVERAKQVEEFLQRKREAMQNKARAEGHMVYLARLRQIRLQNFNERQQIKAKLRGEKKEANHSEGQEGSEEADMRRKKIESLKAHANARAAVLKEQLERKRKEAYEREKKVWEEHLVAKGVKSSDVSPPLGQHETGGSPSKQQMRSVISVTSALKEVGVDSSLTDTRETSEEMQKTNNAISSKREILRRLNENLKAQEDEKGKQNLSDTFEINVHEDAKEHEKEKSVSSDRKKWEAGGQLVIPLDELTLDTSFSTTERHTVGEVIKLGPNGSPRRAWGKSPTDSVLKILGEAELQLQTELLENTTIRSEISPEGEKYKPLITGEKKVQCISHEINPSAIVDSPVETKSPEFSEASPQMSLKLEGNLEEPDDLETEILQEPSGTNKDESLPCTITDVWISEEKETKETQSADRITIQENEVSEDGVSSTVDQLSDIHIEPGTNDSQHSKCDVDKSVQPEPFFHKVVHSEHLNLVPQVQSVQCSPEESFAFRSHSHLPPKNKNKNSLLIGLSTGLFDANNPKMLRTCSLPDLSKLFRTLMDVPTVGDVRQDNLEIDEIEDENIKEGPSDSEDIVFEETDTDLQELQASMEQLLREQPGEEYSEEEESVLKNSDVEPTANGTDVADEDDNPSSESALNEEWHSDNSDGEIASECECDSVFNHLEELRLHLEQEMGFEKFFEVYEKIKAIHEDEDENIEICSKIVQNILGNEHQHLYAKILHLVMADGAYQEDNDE

[3] = target: T2, Serine/threonine-protein kinase Nek1 (Homo sapiens); details: at 1 µM
[4] = target: T3, Serine/threonine-protein kinase Nek2 (Homo sapiens) (UniProt P51955); details: at 0.1 µM
T3 sequence (whole entry): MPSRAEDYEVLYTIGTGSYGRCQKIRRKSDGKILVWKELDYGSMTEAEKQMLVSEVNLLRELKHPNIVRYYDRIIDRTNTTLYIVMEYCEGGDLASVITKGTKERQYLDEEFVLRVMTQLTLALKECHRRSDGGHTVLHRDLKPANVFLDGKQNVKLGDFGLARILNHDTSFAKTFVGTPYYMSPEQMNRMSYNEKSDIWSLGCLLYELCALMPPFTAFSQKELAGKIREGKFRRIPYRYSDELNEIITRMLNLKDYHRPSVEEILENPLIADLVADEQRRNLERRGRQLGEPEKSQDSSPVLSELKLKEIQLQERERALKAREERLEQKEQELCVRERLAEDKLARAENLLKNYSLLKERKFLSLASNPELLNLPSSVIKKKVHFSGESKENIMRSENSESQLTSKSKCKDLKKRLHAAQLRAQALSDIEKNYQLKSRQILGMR

[5] = target: T3, Serine/threonine-protein kinase Nek2 (Homo sapiens); details: at 1 µM
[6] = target: Serine/threonine-protein kinase Nek6 (Homo sapiens) (UniProt Q9HC98); details: at 0.1 µM
Serine/threonine-protein kinase Nek6 (Homo sapiens), sequence (Q9HC98 whole entry): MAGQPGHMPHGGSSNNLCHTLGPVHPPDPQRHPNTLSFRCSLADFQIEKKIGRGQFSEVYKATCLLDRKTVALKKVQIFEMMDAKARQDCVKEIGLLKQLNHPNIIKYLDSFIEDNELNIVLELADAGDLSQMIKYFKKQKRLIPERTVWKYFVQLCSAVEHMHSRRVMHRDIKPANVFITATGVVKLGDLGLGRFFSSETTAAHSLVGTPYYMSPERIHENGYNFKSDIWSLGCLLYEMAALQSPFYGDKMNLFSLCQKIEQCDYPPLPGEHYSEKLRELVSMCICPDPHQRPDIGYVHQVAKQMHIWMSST

[7] = target: Serine/threonine-protein kinase Nek6 (Homo sapiens) (UniProt Q9HC98); details: at 1 µM
[8] = target: Serine/threonine-protein kinase Nek7 (Homo sapiens) (UniProt Q8TDX7); details: at 0.1 µM
Serine/threonine-protein kinase Nek7 (Homo sapiens), sequence (Q8TDX7 whole entry, looked up): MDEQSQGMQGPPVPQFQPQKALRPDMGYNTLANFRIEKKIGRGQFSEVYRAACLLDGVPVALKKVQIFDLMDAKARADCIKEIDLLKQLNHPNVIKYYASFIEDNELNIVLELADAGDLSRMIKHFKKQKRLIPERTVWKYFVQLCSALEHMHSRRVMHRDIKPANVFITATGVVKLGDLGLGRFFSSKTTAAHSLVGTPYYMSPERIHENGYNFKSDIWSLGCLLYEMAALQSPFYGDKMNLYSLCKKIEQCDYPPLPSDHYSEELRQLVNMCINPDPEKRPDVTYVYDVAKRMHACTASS

[9] = target: Serine/threonine-protein kinase Nek7 (Homo sapiens) (UniProt Q8TDX7); details: at 1 µM
[10] = target: T4, Serine/threonine-protein kinase Nek9 (Homo sapiens) (UniProt Q8TD19); details: at 0.1 µM
T4 sequence (whole entry): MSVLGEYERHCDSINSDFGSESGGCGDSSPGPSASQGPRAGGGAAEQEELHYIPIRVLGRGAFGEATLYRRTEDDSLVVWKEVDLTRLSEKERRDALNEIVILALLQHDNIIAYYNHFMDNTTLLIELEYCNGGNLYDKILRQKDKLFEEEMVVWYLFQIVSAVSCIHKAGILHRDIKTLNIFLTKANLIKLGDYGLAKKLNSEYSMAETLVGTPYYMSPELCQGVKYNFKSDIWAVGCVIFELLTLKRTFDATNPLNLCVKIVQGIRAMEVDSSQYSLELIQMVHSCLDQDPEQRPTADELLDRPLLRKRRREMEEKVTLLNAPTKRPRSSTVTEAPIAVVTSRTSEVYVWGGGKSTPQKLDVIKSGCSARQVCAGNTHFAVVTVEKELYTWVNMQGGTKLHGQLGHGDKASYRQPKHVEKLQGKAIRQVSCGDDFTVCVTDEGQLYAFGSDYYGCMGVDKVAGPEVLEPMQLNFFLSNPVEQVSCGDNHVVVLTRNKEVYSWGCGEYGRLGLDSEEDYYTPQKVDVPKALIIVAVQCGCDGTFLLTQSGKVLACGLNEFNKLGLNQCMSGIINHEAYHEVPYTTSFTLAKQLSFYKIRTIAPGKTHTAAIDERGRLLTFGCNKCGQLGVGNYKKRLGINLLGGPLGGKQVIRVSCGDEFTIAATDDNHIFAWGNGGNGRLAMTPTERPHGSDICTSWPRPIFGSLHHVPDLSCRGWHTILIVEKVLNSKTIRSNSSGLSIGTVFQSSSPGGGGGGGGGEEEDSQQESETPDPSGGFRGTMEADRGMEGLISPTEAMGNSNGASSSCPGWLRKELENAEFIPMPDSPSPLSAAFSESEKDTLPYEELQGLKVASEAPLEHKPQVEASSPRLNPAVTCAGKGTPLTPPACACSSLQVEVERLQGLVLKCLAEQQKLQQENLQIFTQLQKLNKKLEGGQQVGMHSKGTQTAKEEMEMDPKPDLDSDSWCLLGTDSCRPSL

[11] = target: T4, Serine/threonine-protein kinase Nek9 (Homo sapiens); details: at 1 µM
[12] = target: Serine/threonine-protein kinase PLK1 (Homo sapiens) (UniProt P53350); details: at 0.1 µM
Serine/threonine-protein kinase PLK1 (Homo sapiens), sequence (P53350 whole entry): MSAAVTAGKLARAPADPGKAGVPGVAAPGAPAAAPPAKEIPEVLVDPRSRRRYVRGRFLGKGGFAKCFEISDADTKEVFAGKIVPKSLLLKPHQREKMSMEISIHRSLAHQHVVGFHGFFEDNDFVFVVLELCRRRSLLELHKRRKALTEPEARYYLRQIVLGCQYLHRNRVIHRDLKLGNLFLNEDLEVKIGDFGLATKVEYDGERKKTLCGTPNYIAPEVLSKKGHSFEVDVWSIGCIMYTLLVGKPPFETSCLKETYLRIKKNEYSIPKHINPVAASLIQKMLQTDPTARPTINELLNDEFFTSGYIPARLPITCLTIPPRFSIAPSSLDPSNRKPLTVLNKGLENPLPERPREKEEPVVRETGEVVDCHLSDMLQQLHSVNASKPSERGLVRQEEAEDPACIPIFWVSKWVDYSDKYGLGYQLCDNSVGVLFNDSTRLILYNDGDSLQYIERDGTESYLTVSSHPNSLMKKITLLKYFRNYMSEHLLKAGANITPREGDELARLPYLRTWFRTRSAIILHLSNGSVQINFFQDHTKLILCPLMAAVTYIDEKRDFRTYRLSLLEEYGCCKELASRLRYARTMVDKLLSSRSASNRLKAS

[13] = target: Serine/threonine-protein kinase PLK1 (Homo sapiens) (UniProt P53350); details: at 1 µM
[14] = target: T5, Dual specificity protein kinase TTK (Homo sapiens) (UniProt P33981); details: at 0.1 µM
T5 sequence (whole entry): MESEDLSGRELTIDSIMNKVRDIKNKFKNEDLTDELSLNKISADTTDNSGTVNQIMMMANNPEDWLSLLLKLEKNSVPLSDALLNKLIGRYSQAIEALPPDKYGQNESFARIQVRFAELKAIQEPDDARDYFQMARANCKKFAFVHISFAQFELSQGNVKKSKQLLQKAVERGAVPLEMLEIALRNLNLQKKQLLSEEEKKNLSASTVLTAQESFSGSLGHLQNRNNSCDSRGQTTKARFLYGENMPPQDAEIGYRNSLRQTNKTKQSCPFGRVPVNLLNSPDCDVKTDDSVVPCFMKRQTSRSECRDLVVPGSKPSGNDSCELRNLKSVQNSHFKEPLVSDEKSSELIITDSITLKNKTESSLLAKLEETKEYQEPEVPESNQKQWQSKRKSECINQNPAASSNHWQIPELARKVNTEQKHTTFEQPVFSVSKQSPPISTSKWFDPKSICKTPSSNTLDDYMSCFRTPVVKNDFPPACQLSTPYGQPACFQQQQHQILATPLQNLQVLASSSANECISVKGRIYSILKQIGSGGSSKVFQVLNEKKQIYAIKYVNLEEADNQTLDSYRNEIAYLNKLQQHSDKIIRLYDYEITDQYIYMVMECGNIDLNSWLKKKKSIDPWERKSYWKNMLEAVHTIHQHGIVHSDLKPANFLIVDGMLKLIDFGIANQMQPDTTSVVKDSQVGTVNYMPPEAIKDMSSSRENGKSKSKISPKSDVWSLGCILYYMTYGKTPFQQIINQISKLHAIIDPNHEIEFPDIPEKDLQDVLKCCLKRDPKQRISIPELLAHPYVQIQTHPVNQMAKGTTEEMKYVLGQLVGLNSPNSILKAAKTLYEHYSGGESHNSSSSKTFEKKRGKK

[15] = tested on: T6, Receptor-type tyrosine-protein kinase FLT3 (Homo sapiens), P36888 [D835Y]; details: at 1 µM
T6 sequence (whole entry): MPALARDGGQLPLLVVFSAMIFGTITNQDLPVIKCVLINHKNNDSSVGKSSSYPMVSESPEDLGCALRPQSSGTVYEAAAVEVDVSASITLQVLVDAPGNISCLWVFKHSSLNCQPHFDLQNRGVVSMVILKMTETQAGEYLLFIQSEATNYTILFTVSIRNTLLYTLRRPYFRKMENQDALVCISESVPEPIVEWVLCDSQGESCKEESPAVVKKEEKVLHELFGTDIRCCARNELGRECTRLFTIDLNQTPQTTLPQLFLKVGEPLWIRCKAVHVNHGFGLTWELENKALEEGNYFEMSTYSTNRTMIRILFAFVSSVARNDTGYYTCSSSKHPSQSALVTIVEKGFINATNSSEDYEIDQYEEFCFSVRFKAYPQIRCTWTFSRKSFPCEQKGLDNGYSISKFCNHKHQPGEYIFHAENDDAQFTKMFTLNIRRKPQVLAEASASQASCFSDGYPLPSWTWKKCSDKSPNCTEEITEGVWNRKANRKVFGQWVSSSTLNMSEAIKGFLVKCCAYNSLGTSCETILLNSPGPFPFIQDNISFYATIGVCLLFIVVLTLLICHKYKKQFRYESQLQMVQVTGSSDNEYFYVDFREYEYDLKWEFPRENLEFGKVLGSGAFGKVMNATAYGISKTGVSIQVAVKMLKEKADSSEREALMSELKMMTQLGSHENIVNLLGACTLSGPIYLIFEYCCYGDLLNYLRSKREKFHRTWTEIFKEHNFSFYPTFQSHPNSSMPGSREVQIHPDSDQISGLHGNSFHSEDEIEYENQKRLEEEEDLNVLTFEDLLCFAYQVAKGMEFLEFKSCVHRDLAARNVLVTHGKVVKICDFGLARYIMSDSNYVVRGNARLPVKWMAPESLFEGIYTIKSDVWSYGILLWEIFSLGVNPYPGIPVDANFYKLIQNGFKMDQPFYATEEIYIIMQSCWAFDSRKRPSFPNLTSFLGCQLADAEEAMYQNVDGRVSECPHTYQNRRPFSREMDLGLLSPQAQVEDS

[16] = target: Vascular endothelial growth factor receptor 3 (Homo sapiens) (UniProt P35916); details: at 0.1 µM
Vascular endothelial growth factor receptor 3 (Homo sapiens), sequence (P35916 whole entry): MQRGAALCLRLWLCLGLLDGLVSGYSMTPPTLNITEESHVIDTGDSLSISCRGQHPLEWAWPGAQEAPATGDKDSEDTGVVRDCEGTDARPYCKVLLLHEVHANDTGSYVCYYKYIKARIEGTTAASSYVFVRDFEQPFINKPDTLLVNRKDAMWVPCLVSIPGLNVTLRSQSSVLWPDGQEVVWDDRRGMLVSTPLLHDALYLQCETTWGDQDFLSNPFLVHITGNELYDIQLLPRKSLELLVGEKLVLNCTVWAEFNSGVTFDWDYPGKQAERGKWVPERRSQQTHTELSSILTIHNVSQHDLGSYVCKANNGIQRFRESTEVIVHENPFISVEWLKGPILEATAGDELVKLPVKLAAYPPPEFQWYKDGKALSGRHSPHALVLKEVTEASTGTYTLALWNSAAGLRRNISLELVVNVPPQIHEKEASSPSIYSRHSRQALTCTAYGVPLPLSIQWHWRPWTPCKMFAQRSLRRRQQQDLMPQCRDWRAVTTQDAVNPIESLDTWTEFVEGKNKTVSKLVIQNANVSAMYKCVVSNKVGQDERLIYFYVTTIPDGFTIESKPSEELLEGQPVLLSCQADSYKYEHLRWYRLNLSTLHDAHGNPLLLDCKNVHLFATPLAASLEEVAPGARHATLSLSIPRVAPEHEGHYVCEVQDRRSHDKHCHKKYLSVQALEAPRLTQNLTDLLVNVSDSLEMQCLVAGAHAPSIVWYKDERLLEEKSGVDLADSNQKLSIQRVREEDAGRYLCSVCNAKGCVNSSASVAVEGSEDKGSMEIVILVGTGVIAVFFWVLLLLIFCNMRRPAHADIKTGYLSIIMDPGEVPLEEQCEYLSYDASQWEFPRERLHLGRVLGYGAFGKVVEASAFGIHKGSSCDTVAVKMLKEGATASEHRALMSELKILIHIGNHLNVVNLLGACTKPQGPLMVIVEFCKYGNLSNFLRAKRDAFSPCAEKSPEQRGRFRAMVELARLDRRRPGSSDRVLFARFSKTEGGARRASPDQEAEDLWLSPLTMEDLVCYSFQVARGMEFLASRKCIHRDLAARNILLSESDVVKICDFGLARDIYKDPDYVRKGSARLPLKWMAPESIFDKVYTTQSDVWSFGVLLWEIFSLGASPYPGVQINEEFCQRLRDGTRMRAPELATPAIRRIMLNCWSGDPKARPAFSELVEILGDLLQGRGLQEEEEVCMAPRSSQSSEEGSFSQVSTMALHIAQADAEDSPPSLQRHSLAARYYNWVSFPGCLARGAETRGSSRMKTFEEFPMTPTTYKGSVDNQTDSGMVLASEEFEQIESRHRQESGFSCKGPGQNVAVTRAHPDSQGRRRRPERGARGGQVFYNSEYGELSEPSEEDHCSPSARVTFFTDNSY

[17] = target: Vascular endothelial growth factor receptor 3 (Homo sapiens) (UniProt P35916); details: at 1 µM
[18] = target: Macrophage colony-stimulating factor 1 receptor (Homo sapiens) (UniProt P07333); details: at 0.1 µM
Macrophage colony-stimulating factor 1 receptor (Homo sapiens), sequence (P07333 whole entry): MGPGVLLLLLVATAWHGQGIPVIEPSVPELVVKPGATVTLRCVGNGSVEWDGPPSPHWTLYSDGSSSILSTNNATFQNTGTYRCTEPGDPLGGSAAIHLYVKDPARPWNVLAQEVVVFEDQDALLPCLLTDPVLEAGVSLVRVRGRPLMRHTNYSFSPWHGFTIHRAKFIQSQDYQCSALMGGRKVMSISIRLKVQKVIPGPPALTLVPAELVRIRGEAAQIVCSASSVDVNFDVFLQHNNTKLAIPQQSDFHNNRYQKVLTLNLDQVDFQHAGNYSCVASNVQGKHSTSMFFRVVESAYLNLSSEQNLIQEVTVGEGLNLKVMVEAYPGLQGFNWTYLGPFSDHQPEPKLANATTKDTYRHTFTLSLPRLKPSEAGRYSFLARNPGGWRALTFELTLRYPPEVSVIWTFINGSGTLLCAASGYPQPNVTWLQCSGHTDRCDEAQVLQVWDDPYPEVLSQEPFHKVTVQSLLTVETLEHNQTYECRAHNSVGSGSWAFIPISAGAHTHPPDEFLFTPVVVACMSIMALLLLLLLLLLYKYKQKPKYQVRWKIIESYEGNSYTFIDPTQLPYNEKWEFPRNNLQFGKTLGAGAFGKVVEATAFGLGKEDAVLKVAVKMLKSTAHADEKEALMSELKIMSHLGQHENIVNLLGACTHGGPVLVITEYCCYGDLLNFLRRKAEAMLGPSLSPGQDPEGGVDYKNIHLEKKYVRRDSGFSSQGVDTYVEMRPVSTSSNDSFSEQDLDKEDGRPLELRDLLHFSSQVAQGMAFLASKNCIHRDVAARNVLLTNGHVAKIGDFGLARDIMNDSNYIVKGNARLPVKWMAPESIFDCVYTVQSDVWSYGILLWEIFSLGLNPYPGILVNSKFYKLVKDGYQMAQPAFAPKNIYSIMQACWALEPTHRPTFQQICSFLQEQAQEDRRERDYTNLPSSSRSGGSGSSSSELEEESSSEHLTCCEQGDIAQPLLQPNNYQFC

[19] = target: Macrophage colony-stimulating factor 1 receptor (Homo sapiens) (UniProt P07333); details: at 1 µM
[20] = target: Tyrosine-protein kinase Fyn (Homo sapiens) (UniProt P06241); details: at 0.1 µM
Tyrosine-protein kinase Fyn (Homo sapiens), sequence (P06241 2-537 limits assumed): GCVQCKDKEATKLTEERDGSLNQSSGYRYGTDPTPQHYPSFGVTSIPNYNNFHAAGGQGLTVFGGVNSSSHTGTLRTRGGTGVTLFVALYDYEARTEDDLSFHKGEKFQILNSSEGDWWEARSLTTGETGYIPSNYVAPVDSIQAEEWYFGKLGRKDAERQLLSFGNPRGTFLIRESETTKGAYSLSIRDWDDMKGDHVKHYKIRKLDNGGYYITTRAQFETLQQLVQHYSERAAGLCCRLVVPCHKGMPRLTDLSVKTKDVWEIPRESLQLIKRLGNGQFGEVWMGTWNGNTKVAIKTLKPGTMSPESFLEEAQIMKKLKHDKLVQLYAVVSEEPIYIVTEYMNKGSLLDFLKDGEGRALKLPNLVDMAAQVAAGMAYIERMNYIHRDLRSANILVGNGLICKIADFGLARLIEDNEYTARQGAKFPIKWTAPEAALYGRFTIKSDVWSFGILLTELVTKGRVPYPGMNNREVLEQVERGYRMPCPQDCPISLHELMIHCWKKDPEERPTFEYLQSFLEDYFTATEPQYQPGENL

Cc1cc(Cl)cc2c1NC(=O)C2=NNc1ccc(S(N)(=O)=O)cc1
inhibition [1]: 6.95% | inhibition [2]: 1.58% | inhibition [3]: 2.35% | inhibition [4]: 2.49% | inhibition [5]: 2.54% | inhibition [6]: 0.31% | inhibition [7]: 1.33% | inhibition [8]: 1.91% | inhibition [9]: 1.96% | inhibition [10]: 3.08% | inhibition [11]: 10.9% | inhibition [12]: 6.15% | inhibition [13]: 2.07% | inhibition [14]: 4.88% | inhibition [15]: -4.47% | inhibition [16]: 1.38% | inhibition [17]: 1.06% | inhibition [18]: -2.64% | inhibition [19]: 8.32% | inhibition [20]: 0.94%
